Compound activity (PubChem)
Mot1-301 SUMO – yeast Mot1-301 growth rescue at high temperature, primary screen, SUMOylation pathway inhibitor project, S. cerevisiae, ATP luminescence, 38.5C | actives 1% (n = 320,000) | growth rescue, % at 18.8 µM | S. cerevisiae Mot1-301 growth rescue; percent above DMSO median, 100 means doubled;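 active means every valid replicate shows activation above 250% relative to neutral control wells; inactive means the rest, any valid replicate at or below 250%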
FAS-TE inh – FAS thioesterase domain inhibitors, primary screen, biochemical, fluorescence intensity, uHTS; actives 0.67% (n = 360,000); recombinant FAS-TE, OMFH fluorogenic substrate, fluorescence endpoint; Fatty acid synthase (Homo sapiens), P49327; inhibition, % at 15 µM;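 active means compounds whose normalised, plate-corrected inhibition of enzyme fluorescence in the single-dose primary screen is 50% or more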
H9c2 protect – cardioprotection against H2O2-induced cell death, primary screen, uHTS, H9c2 cells, ATPLite luminescence. actives 0.63% (n = 360,000). protection from H2O2 cell death, % at 20 µM. H9c2 cardiomyocytes, H2O2 injury protection, 2 h;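 active means compounds giving at least 50% protection of heart cells from peroxide-induced death in the single-dose screen, raw or plate-pattern-corrected value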
Yeast superoxide – reduction of superoxide in aged yeast, primary screen, HTS; S. cerevisiae aged cells, superoxide DHE fluorescence; stronger effect = lower value; superoxide response (% of plate mean), % at 10 µM; actives 0.18% (n = 330,000);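 active means superoxide response under a set limit, about three screen SD below normal, cut at about 65% in these data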;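 further: yeast aged for seven days with compound at 30 °C before DHE staining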
MPTP inh – mitochondrial permeability transition pore inhibitors, primary screen, biochemical, isolated mouse mitochondria, absorbance; Ca2+ swelling absorbance, 30 min; inhibition, % at 10 µM; actives 1.4% (n = 360,000); AID 602449, 2012;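 active means inhibition of 50% or more, scaled per plate between neutral and stimulator controls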
aDG glyco act – activators of alpha-DG glycosylation, primary screen, uHTS, Pro5-aDG cells, AlphaScreen; actives 0.22% (n = 360,000); activation, % at 10 µM; alpha-DG glycosylation AlphaScreen (IIH6); 0% Pro5, 100% B10-LARGE cell signal;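 active means activation of at least 8% versus controls, or a plate z-score of at least 8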;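 further: Pro5 are CHO cells carrying HIG-tagged alpha-DG that lacks glycosylation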
MPTP counter – fluorescence retest of MPTP screen hits in isolated mitochondria, single concentration; shares compounds with MPTP inh; membrane potential, Rhodamine 123 fluorescence; inhibition, % at 10 µM; actives 78% (n = 5,000); AID 624504, 2012; in the data active means inhibition above about 22%
MPTP swell DR – mitochondrial permeability transition pore inhibitors, dose response, biochemical, absorbance, uHTS hits. shares compounds with MPTP inh. isolated mitochondria swelling. IC50, µM. actives 58% (n = 780); in the data active means IC50 below about 20 µM
MPTP cs DR – fluorescent counter-screen in isolated mitochondria, dose response, counter-screen for MPTP inhibitor project, biochemical, fluorescence, uHTS hits | AID 651564, 2012 | shares compounds with MPTP inh | actives 49% (n = 780) | IC50, µM | isolated mitochondria counterscreen, fluorescence read-out; in the data active means IC50 below about 80 µM
Hits are given with their value; – = inactive; · = not tested or not shown. Only some compounds are listed: those with a hit (about 3.8% of all), similar ones and a draw of the others.

SMILES | Mot1-301 SUMO | FAS-TE inh | H9c2 protect | Yeast superoxide | MPTP inh | aDG glyco act | MPTP counter | others
CCOC(=O)C(C)(C)Sc1nc2c(cnn2-c2ccc(F)cc2)c(=O)[nH]1 | – | – | – | – | – | – | ·
CC1(NC(=O)c2cccc(S(=O)(=O)N3CCN(c4ccc(F)cc4)CC3)c2)CCS(=O)(=O)C1 (stereo not given) | – | – | – | – | – | – | ·
CCOc1cc(S(=O)(=O)NCc2ccncc2)ccc1Cl | – | – | – | – | 100 | – | 101
COc1ccc(-c2cn(Cc3ccc(C(N)=O)cc3)c(-c3ccc(Cl)nc3)n2)cc1 | – | – | – | – | – | – | ·
N/C(=N\OC(=O)Nc1cccc(C(F)(F)F)c1)c1ccno1 | – | – | – | – | 72 | – | 94
COc1ccc(/C=C2\SC(=S)N(CCC(=O)N3CCCCC3)C2=O)cc1 | – | – | – | – | – | – | ·
COc1ccccc1-[n+]1c(C)cc(/C=C2\Sc3ccccc3N2C)cc1C | – | – | – | – | 104 | – | 102
COc1ccccc1NC(=O)Nc1ccc(F)c(F)c1 | – | – | – | – | 80.6 | – | 68.4
O=c1[nH][nH]c(C(F)(F)F)c1C=Nc1ccccc1 | – | – | – | – | – | – | ·
OCC1(Cc2ccccc2F)CCCN(CC2CCCCC2)C1 (stereo not given) | – | – | – | – | – | – | ·
N#CC(c1ccccc1)c1ccc2c(C(F)(F)F)cc(C(F)(F)F)nc2n1 (stereo not given) | · | – | – | – | 92.7 | – | 70.5
CCOC(=O)c1c(NC(=O)CSc2nnc(-c3cccc(C)c3)n2CC)sc(C(C)=O)c1C | – | – | – | – | – | – | ·
N#Cc1cccc(NC(=O)COc2ccc(-n3ccnc3)cc2)c1 | – | – | – | – | 62.1 | – | – | MPTP swell DR=–;MPTP cs DR=18.8
CN(C)CC/C=C1/c2cc(F)ccc2CSc2ccc(F)cc21 | – | – | – | – | 72 | – | – | MPTP swell DR=14;MPTP cs DR=–
O=C(Nc1ccccc1)Nc1ccc(Br)cc1F | – | – | – | – | 53.3 | – | 84.5
CC1CCC(NC(=O)c2cccc(S(=O)(=O)N3CCN(c4ccccc4)CC3)c2)CC1 (stereo not given) | – | – | – | – | 76.4 | – | – | MPTP swell DR=–;MPTP cs DR=–
C=CC[C@@H](CC(=O)NCCO)C(=O)NC[C@@H](OC(=O)[C@H](CC=C)CC(=O)OC(C)(C)C)c1ccccc1 | – | – | – | – | – | – | ·
CN1CCC(Oc2ccccc2Sc2ccccc2)CC1 | – | – | – | – | 92 | – | – | MPTP swell DR=10;MPTP cs DR=34
Cc1ccnc(NC(=O)c2ccccc2NC(=O)c2ccc(Cl)cc2Cl)c1 | – | – | – | – | – | – | ·
CCOC(=O)c1cnc2c(ccc3ccccc32)c1NCCCN(C)C | – | – | – | – | – | – | ·
Cc1cc(C)cc(OCC(=O)NN2Cc3ccccc3C2=N)c1 | – | – | – | – | – | – | ·
CC(OC(=O)Cc1n[nH]c(=O)c2ccccc12)C(=O)Nc1ccc(S(N)(=O)=O)cc1 (stereo not given) | · | – | – | · | – | – | ·
FC(F)(F)c1cc(C(F)(F)F)c2ccc(N/N=C/c3ccccc3)nc2n1 | – | – | – | – | – | – | ·
C[C@H]1CN([C@@H](C)CO)C(=O)c2cc(C#CCC3CCCC3)cnc2O[C@@H]1CN(C)C(=O)CC1CC1 | · | – | – | · | – | – | ·
O=C(CCC(=O)NNC(=O)c1ccc([N+](=O)[O-])cc1)NCc1ccccc1 | – | – | – | – | – | – | ·
SMILES | Mot1-301 SUMO | FAS-TE inh | H9c2 protect | Yeast superoxide | MPTP inh | aDG glyco act | MPTP counter | others
CN(C)CCN(C(=O)/C=C/c1cccs1)c1nc2ccc(F)cc2s1 | – | – | – | – | 72 | – | – | MPTP swell DR=13;MPTP cs DR=–
COc1ccc(C2CCc3cc4c(cc3C2=NOC(C)=O)OCO4)cc1OC (stereo not given) | · | – | – | · | – | – | ·
CCOC(=O)c1cnc(-c2ccccc2O)nc1Cl | – | – | – | – | – | – | ·
CCCCn1c(N)c(N(CC(C)C)C(=O)C2CCN(S(=O)(=O)c3ccc(C)c(C)c3)CC2)c(=O)[nH]c1=O | – | – | – | – | – | – | ·
COc1ccc(-c2n[nH]c(C(F)(F)F)c2-c2cc3ccccc3o2)c(O)c1 | – | – | – | – | 54.6 | – | 60.0
O=C(Nc1ccc(Br)cc1)c1ccc(F)c(S(=O)(=O)NCc2cccs2)c1 | – | – | – | – | 96.8 | – | 93.6
COc1ccc(C(=O)N/C(=C\c2cccc([N+](=O)[O-])c2)C(=O)Nc2cccc(C(=O)O)c2)cc1 | – | – | – | – | – | – | ·
O=C(Nc1ccc(Cl)cc1)Nc1ccc(N2CCCC2)c(S(=O)(=O)Nc2ccccc2Cl)c1 | – | – | – | – | 98 | – | 48
Cc1ccc(S(=O)(=O)N2[C@H](c3cccc(Cl)c3)CC(=O)[C@@H]3CN(S(=O)(=O)c4ccccc4C)[C@H](c4ccc(Cl)cc4)C[C@@H]32)cc1 | · | – | – | · | 81.0 | – | 68.9
CCCCN(C)C(=O)CCC(=O)Nc1ccc2nc(N3CCOCC3)cc(C)c2c1 | – | – | – | – | – | – | ·
Cc1ccc(F)cc1-c1cc(C(=O)NCc2cc(C(F)(F)F)cc(C(F)(F)F)c2)[nH]n1 | · | – | – | · | 69.0 | – | 101.0
CCCCNC(=S)Nc1ccc([N+](=O)[O-])cc1 | – | – | – | – | 94.7 | – | 89.4
O=C(Nc1cccc(C(F)(F)F)c1)OCCN1CCN(Cc2ccccc2)CCC1=O | – | – | – | – | 98.3 | – | 89.8
O=C(CSc1ccc2ccccc2c1)Nc1ccncc1 | – | – | – | – | 84.1 | – | 86.3
Cc1cc(C)cc(NC(=O)C2(c3ccccc3)CC2(Cl)Cl)c1 (stereo not given) | – | – | – | – | 70.7 | – | 75.8
COc1ccc(-c2noc(CSc3nc(N)cc(=O)[nH]3)n2)cc1 | – | – | – | – | 74 | – | 45
CCCOc1ccc(C(=O)NNC(=S)NC(=O)c2cc(-c3ccc(Cl)cc3)nc3ccccc23)cc1 | – | – | – | – | 93.3 | – | 20.2
COc1ccc2c(c1)cc(C(=O)N[C@H](C(=O)N1CCC(C(=O)O)CC1)C(C)C)n2C | – | – | – | – | – | – | ·
COc1cc2ccc(C(C)=NNC(N)=S)cc2cc1OC | · | – | – | · | – | – | ·
Cc1cc(C)n(C(C)CC(=O)Nc2ccc3c(c2)OCO3)n1 (stereo not given) | – | – | – | – | – | – | ·
CCCOc1ccc(F)cc1-c1cc(C(=O)Nc2ccccc2)[nH]n1 | · | – | – | · | – | – | ·
Cc1ccc2nc(-c3ccc(NS(=O)(=O)c4ccc(F)c(F)c4)cc3)sc2c1 | – | – | – | – | 60 | – | 71
O=C(Nc1ccc(Cl)cc1)C1C2C=CC3(O2)C1C(=O)N(CCN1CCCCC1)C3C(=O)NC1CCCCC1 (stereo not given) | – | – | – | – | – | – | ·
